Test results from PubChem BioAssay AID463218 (Sanford-Burnham Center for Chemical Genomics, 2010).
The campaign covered roughly 4,400 compounds. About 3,700 (84%) were called active.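 The calls were made as follows: active = inhibition above about 39% in either of two replicate wells at 20 µM (limit read from the data); inactive = the rest.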 So high a share suggests a set chosen from earlier hits. A selection follows.

Assay: tim23-1 mutant yeast growth inhibitors, confirmation, luminescence, single concentration (AID 463218);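 also: temperature-sensitive tim23-1 mutant grown at 25 °C; 0% = DMSO wells with yeast and 100% = medium wells without yeast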
Details: S. cerevisiae tim23-1 growth, BacTiter-Glo luminescence, 24 h; at 20 µM; stronger effect = higher value
In the case of `Nc1ccccc1SC(C[N+](=O)[O-])c1ccccc1` (stereo not given), the inhibition is reported as 89.4% (active). In the case of `N/C(=N\OC(=O)Nc1ccc(Cl)c(Cl)c1)c1ncc(C(F)(F)F)cc1Cl`, the inhibition is reported as 71.8% (active). With `Cc1[nH][nH]c(=O)c1C(c1ccc(-c2ccc(Cl)cc2)o1)c1c(C)[nH][nH]c1=O` the inhibition was 62.4% (active). For `CC1CCC2CCCCC2N1C(=O)c1cc([N+](=O)[O-])cc([N+](=O)[O-])c1` (stereo not given), the inhibition was 42.8% (active). In the case of `Cc1cc(C)c(S(=O)(=O)c2ccccc2)c(OC(=O)c2c(F)cccc2Cl)n1`, the inhibition is reported as 61.8% (active). In the case of `Oc1ccc2ccccc2c1C=Nc1ccccc1`, the inhibition is reported as 65.5% (active). With `Clc1ccc(Nc2ccc3ccccc3n2)cc1` the inhibition was 43.8% (active). In the case of `COc1ccc(C(=O)NC(=S)NC2CCCCC2)cc1`, the inhibition is reported as 59.2% (active). For `Cc1ccc(C(=O)COc2cccc(NC(=O)c3ccco3)c2)cc1`, the inhibition was 52.7% (active). For `COc1cc(SC)ccc1C(=O)Nc1nc(C)cs1`, the inhibition was 57.5% (active). For `Cc1ccccc1C(=O)NC(=S)NC1CC1`, the inhibition was 12.2% (inactive). With `COC(=O)c1c(NC(=O)CSc2nncs2)sc2c1CCCCC2` the inhibition was 46.1% (active). With `COC(C/C=C/C(=O)[C@@H](C)OCc1ccccc1)OC` the inhibition was 55.2% (active). With `COc1ccc2c(c1)C(=C(C#N)C#N)C(=O)N2CCc1ccccc1` the inhibition was -89.4% (inactive). With `COc1cc(NC(=O)c2cccs2)ccc1NC(=O)c1ccccc1Cl` the inhibition was 42.2% (active). For `N#C/C(=C\c1ccccc1C(F)(F)F)C(=O)Nc1ccccc1F`, the inhibition was 71.7% (active). In the case of `COc1cc(/C=C(\C#N)c2nc3ccccc3[nH]2)ccc1O`, the inhibition is reported as 54.2% (active). In the case of `COc1cc(Br)cc(/C=N/c2ncn[nH]2)c1O`, the inhibition is reported as 85.5% (active). For `Clc1ccc(C2CC(c3cccs3)n3ncnc3N2)cc1Cl` (stereo not given), the inhibition was 40.9% (active). For `Cn1nc(C(F)(F)F)c2cc(NC(=O)OCC(C)(C)C)sc21`, the inhibition was 41.3% (active). With `O=C(NCCc1ccc(F)cc1)c1ccc(S(=O)(=O)N2CCCCC2)cc1` the inhibition was 56% (active). In the case of `Cc1ccc2c(c1)c1ncnc(N3CCc4ccccc4C3)c1n2C`, the inhibition is reported as 45.2% (active). For `O=C(Nc1ccccc1)c1nnsc1S(=O)(=O)c1ccc(Cl)cc1`, the inhibition was 93% (active). With `O=C(c1cc(-c2ccc(O)cc2)on1)N1CCCc2ccccc21` the inhibition was 50.6% (active). For `CC1CC2=C(CC1/C=N/NC(N)=S)C(C)(C)CCC2` (stereo not given), the inhibition was 43.6% (active). With `O=C(N[C@H]1C/C=C\C(c2cccc(F)c2)N(Cc2ccccc2)C(=O)C1)OCC1c2ccccc2-c2ccccc21` (stereo not given in full) the inhibition was 40% (active). For `Cc1nc2sc(C(=O)c3ccccc3)c(N)c2c2c1CCCC2`, the inhibition was 54.4% (active). For `Cc1ccc(C(=O)OC2=CC(=O)CC(C)(C)C2)cc1`, the inhibition was 38% (active). For `O=C1Oc2ccccc2C(=O)/C1=C/c1ccccc1O`, the inhibition was 89% (active). In the case of `COC(=O)N/N=C/c1ccc(-c2ccc(Cl)c(Cl)c2)o1`, the inhibition is reported as 43.3% (active). With `O=C1c2cccc3c([N+](=O)[O-])ccc(c23)C(=O)N1CC1CCCO1` (stereo not given) the inhibition was 86.2% (active). In the case of `CCc1nnc(NS(=O)(=O)c2ccc(NC(=S)NC(=O)/C=C/c3cccs3)cc2)s1`, the inhibition is reported as 25.8% (inactive). For `O=c1c(-c2ccc3c(c2)OCCO3)c(C(F)(F)F)oc2cc(O)cc(O)c12`, the inhibition was 63.5% (active). With `Cc1ccccc1NCC(=O)N/N=C\c1ccc([N+](=O)[O-])s1` the inhibition was 79.3% (active). For `COc1cc(/C=N/Nc2nc3ccccc3s2)ccc1O`, the inhibition was 33.5% (inactive). For `COc1ccc(C(=O)Nc2ccccc2C(=O)N/N=C/c2ccc(O)c(OC)c2)cc1`, the inhibition was 98.3% (active). For `Cc1ccccc1C1=N/C(=C/c2cccnc2)C(=O)O1`, the inhibition was 57% (active). With `CSC(=S)N/N=C/c1c[nH]c2ccccc12` the inhibition was 52.5% (active). For `COc1cccc(C2Nc3cccc4cccc(c34)N2)c1`, the inhibition was 77.5% (active). For `CCOc1cc(/C=C2\SC(N3CCCC(C)C3)=NC2=O)ccc1O` (stereo not given), the inhibition was 43% (active). With `COc1ccc(NC(=O)/C(Cl)=C(/Cl)S(=O)Cc2ccc(C)cc2)cn1` (stereo not given) the inhibition was 27.6% (inactive). For `Cc1oc2c(c1C(=O)N1CCOCC1)C(=O)c1ccccc1C2=O`, the inhibition was 59.5% (active). In the case of `O=C1NC(Nc2nc3ccccc3s2)(C(F)(F)F)C(=O)N1C1CCCCC1` (stereo not given), the inhibition is reported as 63.5% (active). In the case of `O=C(CC(O)(C(F)(F)F)C(F)(F)F)Nc1ccc(Cl)c(Cl)c1`, the inhibition is reported as 92.1% (active). In the case of `CCCNc1ncnc2sc(C)c(C)c12`, the inhibition is reported as 27.9% (inactive). For `O=C1c2ccccc2S(=O)(=O)N1CC(O)Cn1c2ccccc2c2ccccc21` (stereo not given), the inhibition was 90.8% (active). For `CC(=O)N1N=C(c2ccncc2)OC1(Cc1ccccc1)Cc1ccccc1`, the inhibition was 49.8% (active). With `CC(=NCc1ccco1)C1=C(O)c2ccccc2C1=O` the inhibition was 50.4% (active). In the case of `Cc1cc(Nc2ccccc2)n(C(=O)c2ccc(N)cc2)n1`, the inhibition is reported as 55.7% (active). With `O=C1[C@@H](c2ccccc2)[C@@H](c2ccccc2)N1c1cccnc1` the inhibition was 71.3% (active).
